In PubChem BioAssay (NCATS):
Records with an inconclusive call do not appear. Calls of active or inactive are those of the source. Unless noted, calls follow the shape of the dose curve; as a rule, active = well fitted inhibition curve with a large enough effect; inconclusive = small, poorly fitted or top-dose-only effect; inactive = no such curve, though single readings can be large or run the other way.

assay: S16 Schwann cell PMP22 intronic element firefly luciferase assay (AID 624032); settings: S16 rat Schwann cells, PMP22 element FLuc, 24 h; series mostly up to 57.5 µM; activity change, negative = inhibition: at the top concentration;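 also: plate controls were DMSO for no effect and PTC124 positive control mean for full effect; nearly all actives have a fitted effect of over 30% in size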
How it was run: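 Luciferase reporter of PMP22 intronic-element expression in stably transfected S16 rat Schwann cells, read by ONE-Glo luminescence after 24 h compound exposure at 37 C. Activity scaled between DMSO (0%) and positive-control PTC124; concentration-effect curves quality-classified.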

SMILES | activity change, negative = inhibition
Cc1c(C)c2c(c(C)c1OC(=O)c1cccnc1)CC[C@@](C)(CCC[C@H](C)CCC[C@H](C)CCCC(C)C)O2 | 18.4% (inactive)
CCN(CC)S(=O)(=O)c1ccc(C(=O)O)cc1 | -6.64% (inactive)
Nc1ncnc(Nc2ccccc2)n1 | 44.1% (inactive)
CN/C(=C\[N+](=O)[O-])NCCSCc1csc(CN(C)C)n1 | 2.64% [at 25.7 µM] (inactive)
NNc1nnc(NN)c2ccccc12 | 167% (inactive)
Cc1cc(OI)c(C(C)C)cc1-c1cc(C(C)C)c(OI)cc1C | -22.4% (inactive)
O=C(O)Cn1c(C(=O)Nc2nc(-c3ccccc3Cl)cs2)cc2ccccc21 | 139% (inactive)
CCN(CC)CCc1nc(-c2ccccc2)no1 | 26.3% [at 25.7 µM] (inactive)
O[C@@H]1CO[C@H]2[C@@H]1OC[C@@H]2O | -1.27% (inactive)
CCOC(N)=O | -9.68% (inactive)
CCCCCCCCCCC(CO)CCCCCCCC (configuration not stated) | 6.06% (inactive)
c1ccc2[nH]ccc2c1 | 23.6% (inactive)
COC(=O)c1ccccc1C(=O)c1ccc(OCCN2CCCCC2)cc1 | -24.1% (inactive)
Cc1ncc(CO)c(CN)c1O | -19.1% (inactive)
CCOc1ccc(C(=O)OCCN(CC)CC)cc1 | 2.4% (inactive)
NS(=O)(=O)c1cc(-c2nn[nH]n2)c(NCc2cccs2)cc1Cl | 28.6% (inactive)
NS(=O)(=O)c1ccc(C(=O)O)cc1 | 15.4% (inactive)

SMILES | activity change, negative = inhibition
NC(N)=NCCN1CCCCCCC1 | -10.2% [at 25.7 µM] (inactive)
CC(C)c1cc2c(cc1S(=O)(=O)O)[C@@]1(C)CCC[C@@](C)(C(=O)O)[C@@H]1CC2 | -28.8% (inactive)
CC(=O)SC[C@@H](Cc1ccccc1)C(=O)NCC(=O)OCc1ccccc1 | 1.29% [at 25.7 µM] (inactive)
CN(C(=O)c1c(O)c2ccccc2n(C)c1=O)c1ccccc1 | 18.1% (inactive)
CC(C)C[C@@H](N)C(=O)O | -3.5% (inactive)
OCc1ccc(Cl)cc1Cl | 5.11% (inactive)
CC1CCN(CCCC(=O)c2ccc(F)cc2)CC1 | 21.6% (inactive)
NS(=O)(=O)c1cc2c(cc1C(F)(F)F)NCNS2(=O)=O | -2.27% [at 25.7 µM] (inactive)
CCc1cccc(CC)c1NC(=O)CN(CC(=O)O)CC(=O)O | 25.9% [at 25.7 µM] (inactive)
C[C@@H](N)C(=O)O | 7.17% (inactive)
CC(=O)Nc1ccc(OCCOCCOc2ccc(NC(C)=O)cc2)cc1 | 2.13% (inactive)
COc1nccnc1NS(=O)(=O)c1ccc(N)cc1 | -5.75% (inactive)
O=C(O)COC(=O)Cc1ccccc1Nc1c(Cl)cccc1Cl | 2.64% [at 25.7 µM] (inactive)
O=C(CCBr)N1CCN(C(=O)CCBr)CC1 | 3.5% (inactive)
Cc1ccc(S(=O)(=O)NC(=O)NC2CCCCCCC2)cc1 | 5.36% (inactive)
COc1ccccc1OC(=O)Oc1ccccc1OC | -4.09% (inactive)

assay: S16 Schwann cell PMP22 intronic element beta-lactamase assay (AID 624044; calls by dose curve;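 also: 0% = DMSO and -100% = potassium clavulanate positive control; nearly all actives have a fitted effect of over 15% in size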); settings: S16 rat Schwann cells, PMP22 element beta-lactamase FRET, 24 h; series mostly up to 38.3 µM; ratio activity, negative = inhibition: at the top concentration
How it was run: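 Beta-lactamase reporter under a PMP22 intronic regulatory element in stable S16 rat Schwann cells; 24 h compound exposure. 460 nm blue signal normalized between DMSO (0%) and potassium clavulanate, with 535 nm FRET tracking viability; curves classed by r2 and response.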

SMILES | ratio activity, negative = inhibition
CCN(CC)S(=O)(=O)c1ccc(C(=O)O)cc1 | 5.49% (inactive)
NNc1nnc(NN)c2ccccc12 | 6.03% (inactive)
Cc1cc(OI)c(C(C)C)cc1-c1cc(C(C)C)c(OI)cc1C | 2.3% (inactive)
O=C(O)Cn1c(C(=O)Nc2nc(-c3ccccc3Cl)cs2)cc2ccccc21 | 5.65% (inactive)
c1ccc2[nH]ccc2c1 | 11.7% (inactive)
NC(N)=NCCN1CCCCCCC1 | -1.18% [at 17.1 µM] (inactive)
CC(C)c1cc2c(cc1S(=O)(=O)O)[C@@]1(C)CCC[C@@](C)(C(=O)O)[C@@H]1CC2 | -2.9% (inactive)
CC(=O)SC[C@@H](Cc1ccccc1)C(=O)NCC(=O)OCc1ccccc1 | 1.01% [at 17.1 µM] (inactive)
CC(C)C[C@@H](N)C(=O)O | -0.354% (inactive)
OCc1ccc(Cl)cc1Cl | -4.13% (inactive)
C[C@@H](N)C(=O)O | -13.4% (inactive)
CC(=O)Nc1ccc(OCCOCCOc2ccc(NC(C)=O)cc2)cc1 | 4.06% (inactive)
O=C(CCBr)N1CCN(C(=O)CCBr)CC1 | 1.95% (inactive)
Cc1ccc(S(=O)(=O)NC(=O)NC2CCCCCCC2)cc1 | 6.46% (inactive)
